Data as given in PubChem BioAssay (NCATS).
“And” between values parts separate entries of the source, which are not always exact repeats. Equal entries are not always repeated. Values without a mark were called inactive. Records with an inconclusive call do not appear. Where a structure was tested more than once in an assay, its records may differ in their call. The source made the active and inactive calls. Unless noted, the call rests on the fitted dose curve; in most records, active means well fitted inhibition curve with a large enough effect; inconclusive means small, poorly fitted or top-dose-only effect; inactive means flat fitted curve, though single readings scatter.

Test system: not listed separately
Experiment: Drug repurposing screens with cells derived from glioblastoma tumor samples (AID 1345199); further: nearly all actives have a fitted effect of over 40% in size; further: potency means the concentration at half of the fitted maximal effect; on activity, negative = cell killing: on the % scale 0 is the no-effect control and ±100 the full control effect
Settings: GBM patient neurospheres viability, ATP luminescence, 48 h; at 46.1 µM (top of the series); tumour line C
Method in brief: (§1)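 Primary testing used CD133+ neurospheres from four GBM patients, seven concentrations, 48 h exposure and ATP-based viability; confirmation added three slower-growing patient lines.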

SMILES	activity, negative = cell killing
CCNC(=O)NCCCOc1cccc(CN2CCCCC2)c1	-25.1%
C=CCOc1cc(Cl)ccc1C(=O)NCCN(CC)CC	2.19%
C=CC[N+]1([C@H]2C[C@H]3[C@@H]4CC[C@H]5C[C@H](OC(C)=O)[C@@H](N6CCCCC6)C[C@]5(C)[C@H]4CC[C@]3(C)[C@H]2OC(=O)CC)CCCCC1	-14.4%
Nc1c2ccccc2nc2ccccc12	-4.16%
C[C@@H](C1=C(CCN(C)C)Cc2ccccc21)c1ccccn1	-5.63%
Cn1cc(S(C)=O)c(=O)c2ccc(F)cc21 (stereo not drawn)	-1.4%
O=C(O)c1ccccc1Nc1cc(Cl)ccc1C(=O)O	1.8%
CN1[C@@H]2CC[C@H]1CC(NC(=O)n1c(=O)[nH]c3ccccc31)C2 (stereo partly drawn)	9.49%
OC(CCCN1CCCCC1)(c1ccccc1)c1ccccc1	-3.12%

Same assay, conditions: GBM patient neurospheres viability, ATP luminescence, 48 h; at 91.6 µM (top of the series); tumour line B

SMILES	activity, negative = cell killing
CC(C)C(C)(C)C(C)(C)C(C)(C)S	-9.39%
CCCC(=O)c1cc(O)c(O)cc1O	-19.8%
CC(C)(c1ccc(O)cc1)c1ccc(O)cc1	-24%

Same assay, conditions: GBM patient neurospheres viability, ATP luminescence, 48 h; at 99.2 µM (top of the series); tumour line C

SMILES	activity, negative = cell killing
CC(C)C(C)(C)C(C)(C)C(C)(C)S	-11.4%
Nc1cccc2c(N)cccc12	-15.4%
CCCC(=O)c1cc(O)c(O)cc1O	-23.6%
CC(C)(c1ccc(O)cc1)c1ccc(O)cc1	-43.4%

Same assay, conditions: GBM patient neurospheres viability, ATP luminescence, 48 h; tumour line A

SMILES	Potency
CCNC(=O)NCCCOc1cccc(CN2CCCCC2)c1	17.8 µM (active)
CN1CCC(N(Cc2cccs2)c2ccccc2)CC1	10 µM (active)
C=CCOc1cc(Cl)ccc1C(=O)NCCN(CC)CC	10 µM (active)
C=CC[N+]1([C@H]2C[C@H]3[C@@H]4CC[C@H]5C[C@H](OC(C)=O)[C@@H](N6CCCCC6)C[C@]5(C)[C@H]4CC[C@]3(C)[C@H]2OC(=O)CC)CCCCC1	6.31 µM (active)
Nc1c2ccccc2nc2ccccc12	25.1 µM (active)
CC(C)C(C)(C)C(C)(C)C(C)(C)S	28.2 µM (active)
C[C@@H](C1=C(CCN(C)C)Cc2ccccc21)c1ccccn1	17.8 µM (active)
CCN1C(=O)c2ccccc2C1Nc1ccc(OCCN2CCCCC2)cc1 (stereo not drawn)	7.94 µM (active)
Nc1cccc2c(N)cccc12	15.8 µM (active)
CN1[C@@H]2CC[C@H]1CC(NC(=O)n1c(=O)[nH]c3ccccc31)C2 (stereo partly drawn)	28.2 µM (active)
OC(CCCN1CCCCC1)(c1ccccc1)c1ccccc1	11.2 µM (active)
N#C/C(=C1/SC[C@@H](c2ccc(Cl)cc2Cl)S1)n1ccnc1	11.2 µM (active) and 20 µM (active)

Test system: astro (control astrocytes)
Experiment: as above
Settings: viability, ATP luminescence, 48 h; series mostly up to 45.9 µM; activity, negative = cell killing: at the top concentration
Method in brief: as §1

SMILES	activity, negative = cell killing	Potency
CCNC(=O)NCCCOc1cccc(CN2CCCCC2)c1	-13.6%	–
CN1CCC(N(Cc2cccs2)c2ccccc2)CC1	-24.8%	–
O=C(Nc1ccc(Cl)cc1)Nc1ccc(Cl)c(C(F)(F)F)c1	–	10 µM (active)
C=CCOc1cc(Cl)ccc1C(=O)NCCN(CC)CC	-11.8%	–
C=CC[N+]1([C@H]2C[C@H]3[C@@H]4CC[C@H]5C[C@H](OC(C)=O)[C@@H](N6CCCCC6)C[C@]5(C)[C@H]4CC[C@]3(C)[C@H]2OC(=O)CC)CCCCC1	-13.7%	–
CCN(CC)CCOc1ccc(/C(=C(\Cl)c2ccccc2)c2ccccc2)cc1	–	17.8 µM (active)
Nc1c2ccccc2nc2ccccc12	–	10 µM (active)
CC(C(O)c1ccccc1)N(C)CCOC(c1ccccc1)c1ccccc1 (stereo not drawn)	-26.6%	–
CC(C)C(C)(C)C(C)(C)C(C)(C)S	-5.48% [at 91.6 µM]	–
C[C@@H](C1=C(CCN(C)C)Cc2ccccc21)c1ccccn1	-6.8%	–
CCN1C(=O)c2ccccc2C1Nc1ccc(OCCN2CCCCC2)cc1 (stereo not drawn)	-17.2%	–
Cn1cc(S(C)=O)c(=O)c2ccc(F)cc21 (stereo not drawn)	-12.7%	–
O=C(O)c1ccccc1Nc1cc(Cl)ccc1C(=O)O	-5.56%	–
Nc1cccc2c(N)cccc12	1.42% [at 91.6 µM]	–
CN1[C@@H]2CC[C@H]1CC(NC(=O)n1c(=O)[nH]c3ccccc31)C2 (stereo partly drawn)	-11.8%	–
CCCCCCCCCCCCCCCC[n+]1ccccc1	–	3.16 µM (active)
CO[C@@H]1[C@@H](OC)[C@H](C)[C@@](O)(CC(=O)O)O[C@H]1[C@H](C)[C@H]1O[C@@]2(CC[C@@](C)([C@H]3CC[C@@](C)([C@@H]4O[C@@H]([C@H]5O[C@](C)(O)[C@H](C)C[C@@H]5C)C[C@@H]4OC4C[C@H](OC)[C@@H](OC)[C@H](C)O4)O3)O2)C[C@H](O)[C@H]1C (stereo partly drawn)	–	1.58 µM (active)
OC(CCCN1CCCCC1)(c1ccccc1)c1ccccc1	-3.91%	–
N#C/C(=C1/SC[C@@H](c2ccc(Cl)cc2Cl)S1)n1ccnc1	-19.7%	–
CC(NCCC(c1ccccc1)c1ccccc1)c1ccccc1 (stereo not drawn)	–	25.1 µM (active)
CC[N+]1(CC)CCC(=C(c2ccccc2)c2ccccc2)C1C (stereo not drawn)	-9.08%	–

Target: Nuclear receptor subfamily 1 group I member 2 (Rattus norvegicus) (UniProt Q9R1A7)
Sequence (Q9R1A7 whole entry, looked up): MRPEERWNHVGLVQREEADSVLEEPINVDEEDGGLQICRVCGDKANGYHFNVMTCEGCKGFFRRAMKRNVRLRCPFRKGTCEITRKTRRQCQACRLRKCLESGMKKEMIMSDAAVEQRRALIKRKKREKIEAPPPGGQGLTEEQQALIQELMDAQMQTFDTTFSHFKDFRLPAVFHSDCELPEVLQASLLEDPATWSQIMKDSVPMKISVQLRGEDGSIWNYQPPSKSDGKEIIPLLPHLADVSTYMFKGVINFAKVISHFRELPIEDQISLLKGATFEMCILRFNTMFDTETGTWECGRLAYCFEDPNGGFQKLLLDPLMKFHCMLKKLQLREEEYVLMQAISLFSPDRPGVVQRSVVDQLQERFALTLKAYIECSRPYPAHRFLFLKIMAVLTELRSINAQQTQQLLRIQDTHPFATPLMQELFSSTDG
Experiment: qHTS assay for small molecule activators of the rat pregnane X receptor (rPXR) signaling pathway (AID 651751; call rule not given here; further: 0% is about no effect)
Settings: rPXR reporter cells, luciferase (One-Glo), 24 h

SMILES	max response
CC(C)C(C)(C)C(C)(C)C(C)(C)S	-1.2% and -1.45%
Nc1cccc2c(N)cccc12	-7.42% and 6.55%
CCCC(=O)c1cc(O)c(O)cc1O	-4.26%
CC(C)(c1ccc(O)cc1)c1ccc(O)cc1	7.46% and 2.86% and -5.15%
